# From PubChem BioAssay AID1445 (SRMLSC, 2008)
# Screen size: about 220,000 compounds; about 910 (0.41%) were called active. The sample as a whole holds a higher share of actives than the screen did. Results with a measured potency or affinity are listed apart. A number with no mark means an inactive call.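 How the source made its calls: active means primary inhibition above the hit cutoff, then over 50% inhibition at one or more dose response concentrations (cut at about 23% in these data, passing the limit was not always enough); inconclusive means conflicting primary data, or primary hits not chosen for dose response; inactive means low primary inhibition, or under 50% at every dose.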
# Molecular target: Aminopeptidase N (Plasmodium falciparum (isolate 3D7)) (UniProt O96935)
# Experiment: malaria alanyl aminopeptidase activity blockers – biochemical, fluorogenic H-Leu-NHMec substrate, 1536-well (AID 1445);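 further: plate controls were DMSO full reaction for no effect and no enzyme background for full effect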
# Conditions: recombinant M1AAP, H-Leu-NHMec fluorogenic kinetic assay
# [1] = at 30 µM, hits give high values unless noted
# Chain of Aminopeptidase N (Plasmodium falciparum (isolate 3D7)) (O96935 whole entry, looked up): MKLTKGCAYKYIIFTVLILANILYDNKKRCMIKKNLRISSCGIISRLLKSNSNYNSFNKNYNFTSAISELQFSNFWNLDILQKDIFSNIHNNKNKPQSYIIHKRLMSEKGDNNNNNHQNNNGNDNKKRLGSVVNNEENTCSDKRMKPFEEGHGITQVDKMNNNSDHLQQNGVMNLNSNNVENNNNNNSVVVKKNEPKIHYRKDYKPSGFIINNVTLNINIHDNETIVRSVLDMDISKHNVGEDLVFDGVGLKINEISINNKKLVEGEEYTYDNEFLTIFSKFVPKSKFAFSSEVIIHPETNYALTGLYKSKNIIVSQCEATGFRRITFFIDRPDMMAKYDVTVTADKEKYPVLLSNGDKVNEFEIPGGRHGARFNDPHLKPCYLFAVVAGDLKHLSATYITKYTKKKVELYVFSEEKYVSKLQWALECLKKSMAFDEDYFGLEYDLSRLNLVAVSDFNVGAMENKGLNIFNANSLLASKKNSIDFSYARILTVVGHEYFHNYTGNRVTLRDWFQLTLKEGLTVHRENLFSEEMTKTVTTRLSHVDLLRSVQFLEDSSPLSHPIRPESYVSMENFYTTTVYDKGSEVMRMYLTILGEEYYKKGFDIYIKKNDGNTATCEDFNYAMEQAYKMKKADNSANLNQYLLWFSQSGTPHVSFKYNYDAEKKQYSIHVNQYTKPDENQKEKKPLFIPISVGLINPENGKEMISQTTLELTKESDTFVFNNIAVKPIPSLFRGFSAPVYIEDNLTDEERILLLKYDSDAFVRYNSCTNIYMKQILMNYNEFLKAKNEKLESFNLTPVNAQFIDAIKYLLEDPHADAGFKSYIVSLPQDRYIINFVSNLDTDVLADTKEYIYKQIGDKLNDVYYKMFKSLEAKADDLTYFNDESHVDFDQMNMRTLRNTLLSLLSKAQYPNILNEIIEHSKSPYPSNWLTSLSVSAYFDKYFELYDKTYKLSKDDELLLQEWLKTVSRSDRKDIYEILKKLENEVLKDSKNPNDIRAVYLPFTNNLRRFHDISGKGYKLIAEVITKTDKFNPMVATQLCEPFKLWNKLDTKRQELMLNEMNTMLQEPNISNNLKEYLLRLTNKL
smiles,measurement,setting,value
CN1CCN(Cc2cc(Cl)c3cccnc3c2OC(=O)c2cccs2)CC1,inhibition,[1],-1.84%
O=C(Oc1c(CN2CCOCC2)cc(Cl)c2cccnc12)c1ccccc1,inhibition,[1],4.42%
CCOC(=O)c1cc2c(=O)n3ccccc3nc2n(CCOC)c1=NC(=O)C(C)(C)C,inhibition,[1],16.9%
CCOC(=O)c1cc2c(=O)n3ccccc3nc2n(CCOC)c1=NC(=O)c1ccncc1,inhibition,"at 30 µM, hits give high values",45.3% (active)
same,inhibition,at 100 µM (top of the series),16.6%
CCOC(=O)c1cc2c(=O)n3ccccc3nc2n(CCCOC)c1=NC(=O)c1ccncc1,inhibition,[1],10.7%
O=C(NCCc1ccccc1)C1CCN(c2nc3ccccc3o2)CC1,inhibition,[1],1.06%
O=S(=O)(c1ccc2c(c1)OCCO2)N1CCC(n2cnc3cc(F)ccc32)CC1,inhibition,[1],2.37%
O=S(=O)(c1ccc2c(c1)OCCO2)N1CCC(n2nnc3cc(C(F)(F)F)ccc32)CC1,inhibition,[1],-4.12%
Cc1cc(-c2nnc(SCC(=O)Nc3nc(-c4ccccc4)cs3)o2)no1,inhibition,[1],17.1%
Cc1nc(NCc2ccccc2)sc1C(=O)Nc1ccccc1,inhibition,[1],-1.78%
CCCC(=O)N(Cc1cc2cccc(C)c2[nH]c1=O)c1ccccc1OC,inhibition,[1],0.65%
O=C(NCc1ccccc1F)C1CCN(C(=O)c2sccc2-n2cccc2)CC1,inhibition,[1],3.14%
CCOC(=O)c1c(N2C(=O)Nc3ccccc3N2O)sc2c1CCCC2,inhibition,[1],4.01%
Cc1cc(=O)oc2cc(Oc3ccc(C(N)=O)cc3[N+](=O)[O-])ccc12,inhibition,[1],30%
O=C(NCc1ccccn1)C(=O)Nc1ccccc1,inhibition,[1],1.97%
Cc1ccc(N2C(=O)c3ccccc3C2=O)cc1Cl,inhibition,[1],-2.81%
COc1ccc(C2CC(c3ccc4ccccc4c3)=NN2C(=O)COC(=O)C2CCC(=O)N2)cc1 (stereo not drawn),inhibition,[1],2.25%
COc1nnc(-c2ccc(N3CCOCC3)c(NC(C)=O)c2)c2ccccc12,inhibition,[1],4.98%
O=C(c1cnc2n(c1=O)CCS2)N(c1ccccc1)C1CCCCC1,inhibition,[1],3.16%
COc1ccc(NC(=O)c2ccc3c(SCC(=O)O)c4c(nc3c2)CCCC4)cc1Cl,inhibition,[1],6.4%
O=C(COC(=O)CCSc1ccc(Cl)cc1)NCCc1ccccc1,inhibition,[1],-5.52%
S=c1[nH]nc(-c2cccnc2)n1/N=C/C=C/c1ccccc1,inhibition,[1],10.4%
CCN1C(=S)SC(=O)C1=C1C=C(C)OC(C)=C1,inhibition,[1],0.47%
Cc1cc(NC(=O)CN2C(=O)NC(C)(c3ccc(OC(F)F)cc3)C2=O)no1 (stereo not drawn),inhibition,[1],7.82%
C=CCn1c(=N)c(C(=O)NCCCOC)cc2c(=O)n3ccccc3nc21,inhibition,[1],13.6%
O=C1N(c2ccccc2)C[C@@H]2C[C@@H](c3cccs3)N3CCC[C@@]123,inhibition,[1],2.6%
CCn1c(C(=O)N2CCC(C(=O)NCc3ccc4c(c3)OCO4)CC2)cc2sccc21,inhibition,[1],31.3% (active)
COc1ccc(C)cc1NC(=O)c1cc2ccccc2o1,inhibition,[1],-2.39%
Cc1cc2cc(C(c3nnnn3Cc3ccco3)N3CCc4ccccc4C3)c(=O)[nH]c2cc1C (stereo not drawn),inhibition,[1],14%
CC1=CSC2=NC(=O)/C(=C\c3cccn3-c3ccccc3)C(=N)N12,inhibition,[1],5.41%
O=S(=O)(Nc1cccnc1)c1ccc(Cl)cc1,inhibition,[1],1.51%
Cc1cc(C)cc(NC(=O)C(OC(=O)c2cccs2)c2ccccc2)c1 (stereo not drawn),inhibition,[1],3.45%
CN(CCNC(=O)CCCOc1cc(=O)n(C)c2ccccc12)Cc1ccccc1,inhibition,[1],2.96%
CCOc1cc(N2CCOCC2)c(OCC)cc1NC(=O)C(NC(=O)c1ccco1)C(C)C (stereo not drawn),inhibition,[1],8.28%
CC(=O)c1cccc(NC(=O)C2CC(=O)N(c3cccc(C)c3C)C2)c1 (stereo not drawn),inhibition,[1],-2.91%
Nc1cc(-c2ccccc2)nn1Cc1ccc(Cl)cc1,inhibition,[1],25.7% (active)
COc1ccc(OC)c(CC(NC(C)=O)C(=O)NC2CCN(c3nc(OC)nc(OC)n3)CC2)c1 (stereo not drawn),inhibition,[1],4.38%
CCCCCCCc1ccc(C2NC(=S)NC3=C2C(=O)c2ccccc23)cc1 (stereo not drawn),inhibition,[1],3.12%
Cc1cc(Cl)ccc1OCC(=O)OC(C)C(=O)NC(N)=O (stereo not drawn),inhibition,[1],-2.23%
COc1cccc(N2CC(C)Cn3c2nc2c3c(=O)n(CCN3CCOCC3)c(=O)n2C)c1 (stereo not drawn),inhibition,[1],2.83%
Cc1ccc(NC(=O)CCNS(=O)(=O)c2cc(Br)cnc2N)c(Cl)c1,inhibition,[1],6.45%
CCCS(=O)(=O)N1CCCC(C(=O)NCc2ccc3c(c2)OCO3)C1 (stereo not drawn),inhibition,[1],4.51%
CCOC(=O)c1ccc(-n2c(C)nc3ccccc3c2=O)cc1,inhibition,[1],3.03%
CC1=CCC2C(=O)N(c3ccc(S(N)(=O)=O)cc3)C(=O)C2C1 (stereo not drawn),inhibition,[1],2.35%
COC(=O)CSC1=C(C#N)C(c2ccccc2)CC(=O)N1 (stereo not drawn),inhibition,[1],1.02%
O=C(COC(=O)c1ccccc1NC(=O)c1ccco1)NCc1ccc2c(c1)OCO2,inhibition,[1],-2.79%
Cc1ccc2nc(-c3ccc(N)cc3)sc2c1,inhibition,[1],3.99%
